Laboratory results from PubChem BioAssay (NCI).
The panel holds about 83,000 compounds, 20% with a hit somewhere; the sample as a whole holds those more often.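 How to read the values: 0–100, growth inhibition (40 = 60% inhibited); 0, no net growth; -100 to 0, cell death (-40 = 40% of starting cells died; -100 = all dead).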 A number with no mark means an inactive call. Activity calls are given as the source filed them. Rule for the calls: active = growth percent below 10; inactive = the rest.

Tested on: HL-60(TB) leukemia
Assay: NCI-60 one-dose screen, 48 h (100 = growth as untreated, 0 = no growth, -100 = all killed)
Settings: 10 µM unless noted

Structure (SMILES)	growth
COC(=O)c1ccc2[nH]c(O)c(C(=Nc3ccc(N(C)C(=O)CN4CCN(C)CC4)cc3)c3ccccc3)c2c1	-14.4% (active)
O=c1c2cc(F)ccc2sc2c(NCCN3CCCC3)nc3ccccc3c12	91.9%
C#CCOc1ccc2ncnc(Nc3cccc(NC(=O)CCl)c3)c2c1	63.7%
COc1ccc(-c2n[nH]c(=O)c3nc(NC(=S)Nc4ccc(Oc5ccccc5)cc4)sc23)cc1	92.9%
CCOC(=O)c1cc(C(=O)c2cc(OC)c(OC)c(OC)c2)n2c1ccc1ccccc12	-12.9% (active)
O=C1NCC(c2cc3ccccc3[nH]c2=O)Nc2ccccc21 (stereo not given)	95.7%
CN(C)c1ccc(/C=C/C(=O)c2cccc(Nc3nc(Nc4ccccc4)nc(Nc4ccccc4)n3)c2)cc1	99.9%
CC(C)(C)C(CCc1ccc(Cl)cc1)N1CCN(C2CCCCC2)CC1 (stereo not given)	48.2%
O=C1C=CC(=O)c2c1nc1n2CCCC1	94.7%
COc1cccc(-c2[nH]c(=S)ncc2C(=O)c2ccccc2)c1	78.2%
O=C1OCC2=C1C(c1ccccc1)c1cc3c(cc1N2CCO)OCCO3 (stereo not given)	-14.1% (active)
c1cncc(-c2csc(-c3c[nH]c4ccccc34)n2)c1	91.9%
CCc1ccc(-c2nnc(COc3ccc(-c4nc5cc(Cl)c(Cl)cc5[nH]4)cc3OC)o2)cc1	105%
CCS(=O)(=O)N1CCN(c2ccc(Nc3ncc(C(N)=O)c(NC4CC4)n3)cc2)CC1	71.2%
CCOC(CNC(=O)c1cccc([N+](=O)[O-])c1)OCC	105%
COc1ccc(C2Nc3ncnc(N)c3N=C3c4ccccc4C(=O)C32)cc1 (stereo not given)	58.8%
O=C(Cn1c2ccccc2c2ccncc21)N/N=C/c1cc(O)c(O)c(O)c1	85.1%
COc1cc(OC)cc(-c2ccc(-c3ccc(C(=N)N)cc3)s2)c1	-57.8% (active)
CCCCCCCSc1ccc(C(=O)O)cc1	98.6%
CO[C@H]1/C=C/C=C/C=C/C[C@H](OC(=O)[C@@H](C)NC(=O)C2CCCCC2)[C@H](C)[C@@H](O)/C(C)=C\CCC2=CC(=O)C=C(NC(=O)C1)C2=O	-26.6% (active)

Structure (SMILES)	growth
CCN(CC)CCOC(=O)N1c2ccccc2Sc2ccccc21	88.1%
COc1ccc(/C(=C\c2ccc3c(c2)OCO3)C(=O)Nc2nc3ccc(F)cc3s2)cc1OC	93%
O=c1cc(N2CCOCC2)oc2c(-c3ccc4c(c3)OCCO4)csc12	4.41% (active)
C/C=C1\SC(=S)NC1=O	110%
O=C(O)c1cc([N+](=O)[O-])ccc1Oc1ccccc1	88.6%
CCOC(=O)CC1CSC(N/N=C(/C)c2cccc(C(F)(F)F)c2)=N1 (stereo not given)	101%
COc1ccccc1/C=C\C(=O)c1ccccc1	48.3%
COC(=O)c1ccc2oc(NC(=O)c3ccc(N4CCOCC4)c([N+](=O)[O-])c3)nc2c1	96.7%
CCOC(=O)c1nn(-c2ccc(S(N)(=O)=O)cc2)c2nc(C)cc(=O)n12	101%
CCS(=O)(=O)OCCCl	86.7%
O=C(Nc1cccc(-n2cc(-c3ccncc3)c(-c3ccc(O)c(Cl)c3)n2)c1)Nc1ccc(Cl)c(C(F)(F)F)c1	-2.7% (active)
CC(Cl)(CCl)CS(=O)(=O)c1ccc(Cl)cc1 (stereo not given)	87.2%
C/C(=N\NC(=S)Nc1ccccc1)c1ccccn1	3.23% (active)
O=[N+]([O-])c1cccc(C(c2ccccc2)c2ccccc2)c1	88.9%
COc1ccc2cnc(N)c(C#Cc3cc(C(=O)Nc4ccc(CN5CCN(C)CC5)c(C(F)(F)F)c4)cnc3C)c2c1	95%
CCOc1cc(/C=C/C(=O)CC(=O)/C=C/c2ccc(OC(=O)CNc3nc4ccc(OC)cc4s3)c(OCC)c2)ccc1OC(=O)CNc1nc2ccc(OC)cc2s1	21.5%
COc1ccc(/C(=C\c2ccccc2)C(=O)O)cc1OC	112%
CC(C)=CCc1cc2c(cc1O)C1=C(C(=O)C3=C(C1=O)S(=O)(=O)CCN3)C(C=C(C)C)O2 (stereo not given)	-36% (active)
O=C(O)CCNC1CCCCC1	97.5%
CCOC(=O)c1cnn(-c2ccc(S(N)(=O)=O)cc2)c1N	92.9%
